# Beta apoptosis: blocks beta cell apoptosis. INS-1E cytokine-induced death, ATP luminescence, 48 h; percent of positive-control rescue, neutral wells zero. protection from apoptosis, % (test concentration not listed). 300,000 compounds, 0.8% hits. AID 435005;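 active = Every replicate reaches about 75%, or at least half do and their mean reaches it too, limit read from the data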;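 note: 0% = cytokine-treated negative control wells and 100% = positive control rescue; higher means more ATP so stronger rescue from cytokine killing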
# Mdm2 MdmX PPI: human Mdm2/MdmX binding inhibition; O15151+Q00987; SaOS-2 split-luciferase Mdm2/MdmX complementation, luminescence; inhibition, % at 8 µM; 330,000 compounds, 3% hits; AID 485346;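 active = inhibition of at least 50% at 8 µM in the primary screen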
# Gli-Sufu block: antagonists of Gli-Sufu signaling | Sufu-KO-LIGHT fibroblasts, Gli luciferase reporter luminescence | inhibition, % at 5 µM | 340,000 compounds, 0.74% hits | AID 588413;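 active = inhibition above about 55%, limit read from the data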;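 note: 0% = DMSO-treated cells and 100% = wells with medium but no cells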
# Jurkat NFkB inh: inhibitors of the PMA/ionomycin-induced NF-kB reporter in Jurkat cells; AID 435003; PMA/ionomycin-induced NF-kB luciferase reporter, luminescence; inhibition, % at 4 µM; 330,000 compounds, 0.53% hits; in the data active = inhibition above about 50%
# CSC inhib: blocks cancer stem cells. cancer stem cell-like cells viability, luminescence. 300,000 compounds, 1.1% hits. AID 2717. inhibition, % at 7.5 µM; in the data active = inhibition above about 75%; tested in HMLE shEcad cells
# 697 NFkB inh: lowers PMA/ionomycin-induced NF-kB signal in 697 B cells; 330,000 compounds, 0.33% hits; 697 B-cell NF-kB luciferase reporter, 16 h; inhibition, % at 4 µM; in the data active = inhibition above about 35%
# Mdm2 MdmX conf: confirmation of human Mdm2/MdmX interaction inhibitors; inhibition, % at 8 µM; 10,000 compounds, 55% hits; shares compounds with Mdm2 MdmX PPI; Mdm2-MdmX binding, luminescent assay; in the data active = inhibition above about 40%
# Full FLuc ctr: inhibits full-length luciferase, flagging false Mdm2/MdmX hits; shares compounds with Mdm2 MdmX PPI; SaOS-2 full-length luciferase counterscreen, luminescence; inhibition, % at 8 µM; 6,200 compounds, 77% hits;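 active = mean inhibition at 8 µM reaching about 37%, which flags the compound as non-specific, limit read from the data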;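 note: p53-null SaOS-2 cells with luciferase driven by a doxycycline-inducible promoter; compound on cells about two nights before reading with doxycycline added after day one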
# Starred values were filed as active, the others as inactive; u = inconclusive; x = no result shown. Shown are actives, neighbours in structure and some others; about 4.5% of the full set was active somewhere.
SMILES,Beta apoptosis,Mdm2 MdmX PPI,Gli-Sufu block,Jurkat NFkB inh,CSC inhib,697 NFkB inh,Mdm2 MdmX conf,others
O=C(CCc1ccc(S(=O)(=O)N2CCOCC2)cc1)OCC(=O)c1ccccc1F,-5,-37,1,-15,-3,-34,x,
CCOC(=O)C1(Cc2cccc(OC)c2)CCN(C/C=C/c2ccccc2)CC1,8,31,41,6,6,-11,x,
CC(Nc1ccc(Br)cc1)C(=O)N/N=C/c1ccccc1OCc1ccccc1 (stereo not drawn),-2,23,-5,-3,-14,16,x,
O=C(NCC1CCCO1)c1cccc(S(=O)(=O)Nc2ccc(F)cc2)c1 (stereo not drawn),-4,-5,4,0,x,-1,x,
O=C(COC(=O)C12CC3CC(CC(C3)C1)C2)Nc1nc2c(F)c(F)c(F)cc2s1,x,58*,0,-9,x,-4,14,
CCN(CC)CCNc1ncnc2c1sc1nc(N3CCOCC3)c3c(c12)CC(C)(C)SC3,103*,63*,9,17,u,-26,40,Full FLuc ctr=54*
C/C=C(\C)C(=O)NCCN1C2=NC[C@H](Cc3ccccc3)N2C[C@@H]1Cc1ccc(OC)cc1,x,-18,10,-2,-9,8,x,
Cc1ccc(CNC(=O)CCS(=O)(=O)c2ccc3c(c2)CC(C)N3C(=O)C2CC2)cc1 (stereo not drawn),1,63*,36,42,-7,-18,49*,Full FLuc ctr=50*
Cc1ccc2c(c1)CCCN2S(=O)(=O)c1cccc(C(=O)Nc2ccccc2C(=O)O)c1,3,54*,x,0,62,-95,60*,Full FLuc ctr=58*
C#CCOCCOCCOCCNc1nc(N2CCN(C(=O)CCCCCCCCCCNC(=O)[C@H](CCCCN)n3cc(CCO)nn3)CC2)nc(N2CCN(C(=O)CCCCCCCCCCNC(=O)[C@H](CCCCN)n3cc(CCO)nn3)CC2)n1,-3,14,-3,-11,7,13,x,
COc1ccc(/C=N/Nc2cc(C)nc(-n3nc(C)cc3C)n2)c(OC)c1,82*,55*,34,13,7,-6,38,Full FLuc ctr=48*
COc1ccc(C(=O)Nc2ccccc2N2CCN(C(=O)C(C)C)CC2)cc1Cl,-10,29,6,9,-9,9,x,
Cc1cc(C)c(-c2c(O)c3cccnc3n(C)c2=O)c(C)c1,-3,-15,-16,-8,-7,7,x,
COc1cc(OC)c2c(-c3ccccc3)cc(=O)oc2c1C(CCN1CCOCC1)c1ccc(N(C)C)cc1 (stereo not drawn),x,11,-9,x,x,-17,x,
O=C(Nc1ccccc1)Nc1nnc(Cc2ccc([N+](=O)[O-])cc2)s1,-5,66*,-2,-2,11,6,13,
COc1ccc(NC(=O)CN(C)C(=O)C(C)N2C(=O)c3ccccc3C2=O)cc1 (stereo not drawn),0,-7,2,-4,-2,-11,x,
Cn1c(=O)oc2cc(S(=O)(=O)N3CCCC(C(=O)Nc4ccccn4)C3)ccc21 (stereo not drawn),0,18,4,18,-13,8,x,
O=C(c1cc(COc2ccc(-n3cncn3)cc2)on1)N1CCCC1,0,12,-4,-1,21,-13,x,
CCCOc1ccc(-c2nnc(-c3cccs3)o2)cc1,-3,-47,-50,-117,0,-167,x,
Cc1cc(C)c2sc(N(CCCN(C)C)C(=O)c3ccc(S(=O)(=O)N4CCc5ccccc5C4)cc3)nc2c1,x,99*,x,15,14,1,99*,Full FLuc ctr=42*
CSc1ccc(C2C(C#N)=C(N)Oc3cc4c(cc32)OCO4)cc1 (stereo not drawn),6,69*,17,32,50,-2,60*,Full FLuc ctr=60*
NS(=O)(=O)c1ccc(NS(=O)(=O)c2ccc(NC(=O)C3CC3)cc2)cc1,-9,7,-4,5,-17,-1,x,
CC(C)=CCC/C(C)=C/CNC(=O)C[C@H]1C[C@H](C(=O)N(C(C)C)C(C)C)[C@@]2(C)c3[nH]c4ccc(Cl)cc4c3CCN2C1=O,x,51*,0,x,x,4,1,
Cc1ccsc1C(=O)Nc1cccc(-n2cnnn2)c1,2,15,-19,-2,10,-1,x,
CCOc1cc(/C=N/NC(=O)c2c(-c3ccccc3)noc2C)ccc1O,-5,3,-1,4,-7,13,x,
SMILES,Beta apoptosis,Mdm2 MdmX PPI,Gli-Sufu block,Jurkat NFkB inh,CSC inhib,697 NFkB inh,Mdm2 MdmX conf,others
CCN1CCN(c2ncc(C(=O)Nc3cc(Cl)ccc3OC)c3ccccc23)CC1,-1,54*,24,19,-18,-9,3,
O=[N+]([O-])c1ccc(-c2nc(NCc3ccccc3)c3ccccc3n2)cc1,13,60*,10,-55,21,-87,-5,
Nn1c(SCC(=O)Nc2cccnc2Cl)nnc1-c1ccccc1,-3,12,-12,-3,x,7,x,
O=C(COC(=O)c1ccc2ccccc2n1)NC1CCCCC1,x,14,2,-3,x,2,x,
COc1ccc(/C=N/NC(=O)c2nc(-c3ccccc3)cc(-c3ccccc3)n2)cc1OC,5,72*,8,2,-11,-26,71*,Full FLuc ctr=86*
CSc1ccccc1C(=O)N(CC1CCCO1)c1c(N)n(Cc2ccccc2)c(=O)[nH]c1=O (stereo not drawn),-6,-8,-17,0,-1,5,x,
CCN1C[C@@H]2[C@@H]3C(=O)N(C)C(=O)[C@@H]3[C@](CC)(C1=O)N2C(=O)c1ccc(C)cc1,x,x,-6,x,x,x,x,
Cc1ccc(C(=O)NC(Cc2cccc(C(F)(F)F)c2)C(=O)O)cc1 (stereo not drawn),x,17,2,x,x,10,x,
CCN1CCN(c2cc(-c3ccccc3)nc3cc(-c4cccc(F)c4)nn23)CC1,8,68*,14,15,u,-10,3,
CCN(CC)C(=O)c1sc(NC(=O)C(Sc2ccccc2)c2ccccc2)c(C(=O)OC(C)C)c1C (stereo not drawn),3,58*,17,-2,18,1,1,
Cc1ccc(C)c(OCC(=O)N/N=C/c2c(C)nn(-c3ccccc3)c2Cl)c1C,-2,51*,3,22,-5,23,35,
Cn1c(CCNC(=O)c2ccco2)nc2cc(NC(=O)c3ccco3)ccc21,0,0,-30,-25,-6,-44,x,
CNC(=O)C1CCN(S(=O)(=O)c2c(C)noc2/C=C/c2ccc(C)cc2)CC1,4,15,3,-4,-9,2,x,
COc1ccc(-c2sc3cc4c(cc3c2C#Cc2cncn2C)OCO4)cc1,-3,-9,2,10,67,-22,x,
Oc1ccc(CNc2ccccc2F)c2cccnc12,53,89*,4,-10,x,-40,85*,Full FLuc ctr=31
Cc1cccc(C)c1NC(=O)Cn1nnc(-c2ccc(N3CCOCC3)cc2)n1,2,70*,-12,-14,x,-11,20,

# High-throughput results deposited in PubChem by several laboratories.
